Measurements taken from PubChem BioAssay (NCI).
About 83,000 compounds went through this panel and 20% of them were active in at least one assay; those are over-represented in the sample as a whole.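 Values shown are percent growth following 48 h exposure of cells in 96-well plates to a single concentration of compound; below 10 was considered active.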 The source made the active and inactive calls.

system: HL-60(TB) leukemia; assay: NCI-60 one-dose screen, 48 h (100 = growth as untreated, 0 = no growth, -100 = all killed); details: 10 µM unless noted

Compound | growth
CCOC(=O)c1cc(/C=C/c2cccc(Cl)c2)on1 | 74.9% (inactive)
O=C(Nc1cccc(-c2ccc(Cl)c(C(F)(F)F)c2)c1)C1CCN(Cc2cccc3cccnc23)CC1 | -53.9% (active)
CCCCCn1cnc2c(=S)nc[nH]c21 | 95% (inactive)
CC(=O)c1cc(C(=O)c2ccc3c(c2)Sc2ccccc2N3)c2c(C)cccn12 | -4.53% (active)
C/C(=C\c1ccc([N+](=O)[O-])cc1)C(=O)O | 105% (inactive)
O=C(Nc1cc(-c2ccccc2)[nH]n1)c1ccc(Cl)cc1 | 42.1% (inactive)
Cn1c(=O)c2c(nc(Br)n2CCC(=O)Nc2ccc(F)cc2)n(C)c1=O | 91.8% (inactive)
CC(=O)n1cc(/C=C2\N=C(c3ccc(Cl)cc3)N(c3ccc(S(=O)(=O)Nc4nccs4)cc3)C2=O)c2ccccc21 | 73.3% (inactive)
O=c1c2ccccc2oc2ccc(OCCCCCCN3CCCCCC3)cc12 | -47.9% (active)
O=C(NCCNc1cc(-c2cn(-c3ccccc3)nc2-c2cccc(O)c2)ccn1)Nc1ccccc1 | 29.9% (inactive)
Cn1c(=O)n(C)c2cc(CNCCNc3ccnc4cc(Cl)ccc34)ccc21 | 35.4% (inactive)
O=c1c2cccc3c(N4CCCC4)ccc(c32)c2nc3ccccc3n12 | 72% (inactive)
Cc1ccc(-c2csc(N)n2)cc1 | 112% (inactive)
COc1ccc(/C=c2\c(=O)n(-c3ccccc3)c3nn4c(=O)c(=O)[nH]nc4n23)cc1 | 112% (inactive)
CCOC(=O)c1cc(-c2ccc(OC)cc2)[nH]c1NNC(=O)CCOC | 90.8% (inactive)
CCO/C=C1\SC(=S)N(c2cccc(O)c2)C1=O | 100% (inactive)
Cc1ccc(-c2ccc(Nc3ccccc3)nn2)cc1S(N)(=O)=O | 86.7% (inactive)
CCCCCCCCCCCC(=O)[O][Sn]([CH2]CCC)([CH2]CCC)[CH2]CCC | -44.1% (active)
CN(C)c1ccc(N=C2C=CC(=O)C=C2)cc1 | 111% (inactive)
C=CCc1cc(Cl)cc2c(OC(C)=O)c(C(C)=O)c(-c3ccccc3)nc12 | 107% (inactive)

Compound | growth
CC1=C(C(=O)OCC2CCN(C(=O)OC(C)(C)C)CC2)[C@H](c2cccc(C#N)c2)C2=C(CC(C)(C)CC2=O)N1 | 27.5% (inactive)
N[C@@H](CC/[N+]([O-])=N/O)C(=O)O | 110% (inactive)
O=C(NC(Cc1ccccc1)C(=O)CCl)OCc1ccccc1 (stereo not given) | 39.8% (inactive)
Cc1sc2nc3c4ccccc4c(NCCCN(C)C)nn3c(=O)c2c1C | -71% (active)
CC(C)(C)c1ccc(OCCCCCCCN2CCNCC2)cc1 | -40.7% (active)
C#CCSc1nnnn1-c1ccccc1 | 92.7% (inactive)
N#C/C(=C\c1cc(O)c(O)c(O)c1)C(N)=O | 69.5% (inactive)
COc1ccc2c(c1)oc1c(C)c3c(c(C)c12)C(=O)N(CCN1CCOCC1)C3=O | 87.6% (inactive)
Fc1ccc(C2CC(c3cccc(Nc4ccncc4)c3)=NN2c2ccc(Cl)cc2)cc1 (stereo not given) | 17.2% (inactive)
O=C1OCC2=C1C(c1ccc(Cl)c(Cl)c1)c1cc3c(cc1N2CCO)CCC3 (stereo not given) | -13.1% (active)
C[C@]12CC[C@@H]3c4ccc(O)c(N)c4CC[C@H]3[C@@H]1CC[C@@H]2O | 85.3% (inactive)
COc1ccc(/C=C/C(=O)c2ccc(B(O)O)cc2)cc1O | 37.7% (inactive)
CCC(=O)Nc1nnc(Cc2ccc(OC)c(OC)c2)s1 | 53.2% (inactive)
CCC/C=C(/C(C)=O)C(=O)OCC | 93.2% (inactive)
COc1cc2ncn3c(=O)c4c5c(sc4nc3c2cc1OC)CCCCC5 | 100% (inactive)
CC1(C)CCCC2=C1C(=O)N(SC(Cl)(Cl)Cl)C2=O | 76.1% (inactive)
COc1ccc(Nc2cc(C)nc(NCCCNc3ccnc4cc(Cl)ccc34)n2)cc1 | -75.7% (active)
CCc1ccccc1NC(=O)c1sc2nc3c(cc2c1N)C(=O)CCC3 | -10.3% (active)
CCN(CC)S(=O)(=O)c1ccc(NC(=O)CSc2nnc(C)n2-c2ccccc2)cc1 | 132% (inactive)
COc1ccc(Nc2nc(N)nc3c2CCc2occc2-3)cc1 | 88.8% (inactive)
